Results filed as inconclusive are left out. Calls of active or inactive are those of the source. Calls follow the shape of the dose curve; as a rule, active = well fitted curve in the direction sought with a large enough effect; inconclusive = small, poorly fitted or top-dose-only effect, or another doubt; inactive = no such curve, though single readings can be large; an effect the other way counts as inactive or inconclusive.
What was measured:
[1] = qHTS Assay for Identifying Gametocytocidal Compounds (AID 743244);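 also: % is scaled to controls: 0 for no effect and ±100 for the full control effect; actives lower the fluorescent signal which means gametocytes are killed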; conditions: P. falciparum 3D7 stage III-V gametocytes, alamarBlue, 72 h; max response: hits give low values
In short: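 Stage III-V P. falciparum 3D7 gametocytes, 20,000 per well, were exposed to compounds for 72 h at 37C, 5% CO2. AlamarBlue was then added for 24 h and viability was read as fluorescence at Ex 525/Em 598 nm.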

[2] = P-glycoprotein substrates identified in KB-8-5-11 adenocarcinoma cell line, qHTS therapeutic library screen (AID 1346987); also: % is scaled to controls: 0 for no effect and ±100 for the full control effect; nearly all actives have a fitted effect of over 65% in size
In short: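 P-gp-mediated resistance screen: KB-8-5-11 cells treated 72 h with compounds in dose-response. CellTiter-Glo viability.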

[3] = tested on: KB-3-1; test: Cytotoxic Profiling of Annotated Libraries Using Quantitative High-Throughput Screening (AID 1296008); conditions: Five cell lines viability, CellTiter-Glo ATP luminescence, 48-72 h; max response: hits give low values; also: % is scaled to controls: 0 for no effect and ±100 for the full control effect; nearly all actives have a fitted effect of over 60% in size
In short: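 Cytotoxicity was measured as CellTiter-Glo ATP luminescence, read after 10 min at room temperature. Compound treatment of the cells lasted 48 or 72 hr at 37 degrees Celsius in a qHTS format.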

[4] = Drug repurposing screens with cells derived from glioblastoma tumor samples (AID 1345199); conditions: GBM patient neurospheres viability, ATP luminescence, 48 h; Potency: tumour line A; series mostly up to 45.9 µM; also: % is scaled to controls: 0 for no effect and ±100 for the full control effect; nearly all actives have a fitted effect of over 40% in size
In short: (§1)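 Four patient lines of CD133+ GBM neurospheres were screened at several concentrations; hits were retested in those lines plus three slower-growing GBM lines, using 48-hour treatment and ATP-based viability.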

[5] = tested on: astro; test: as above; conditions: viability, ATP luminescence, 48 h; series mostly up to 45.9 µM
In short: as §1

[6] = biological target: Glutathione peroxidase 1 (Homo sapiens) (UniProt P07203); test: Primary qHTS Assay for Inhibitors of Recombinant Selenoprotein Glutathione Peroxidase 1 (GPX1) (AID 1845191); also: % is scaled to controls: 0 for no effect and ±100 for the full control effect; nearly all actives have a fitted effect of over 65% in size
In short: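 10 nM GPX1 + cpd, 30 min RT; start w/ 1 mM GSH, 0.5 mM cumene hydroperoxide, 0.5 mM NADPH, 100 nM GR, 0.01% BSA; buffer 50 mM Tris-HCl pH 7.5, 2 mM EDTA, 150 mM NaCl; Fl 340/450, 0 & 15 min.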

[7] = biological target: Phospholipid hydroperoxide glutathione peroxidase GPX4 (Homo sapiens) (UniProt P36969); test: Primary qHTS Assay for Inhibitors of Recombinant Selenoprotein Glutathione Peroxidase 4 (GPX4) (AID 1845192); also: nearly all actives have a fitted effect of over 65% in size
In short: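 NADPH consumption, followed by fluorescence at 340/450 nm between 0 and 15 min, reports GPX4 activity via coupled glutathione reductase (100 nM). Enzyme 200 nM was pre-exposed to compound 30 min; 0.5 mM cumene hydroperoxide and 1 mM GSH served as substrates.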

[8] = tested on: Zika virus NS2B-NS3 protease (linked construct); test: Primary screen NINDS Rhodamine qHTS for Zika virus inhibitors (AID 1347160); also: % is scaled to controls: 0 for no effect and ±100 for the full control effect; nearly all actives have a fitted effect of over 55% in size
In short: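 Percent inhibition, normalized to uninhibited and enzyme-free controls, is fitted to a 4-parameter Hill equation. Fluorescence change comes from a 15-min cleavage of 1.5 microM bis-peptide Rhodamine110 substrate by 25 nM linked NS2B-NS3 at room temperature.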

[9] = biological target: Calcium and integrin-binding protein 1 (Homo sapiens) (UniProt Q99828); test: Primary qHTS for Identification of Calcium Integrin Binding Protein 1 (CIB1) Competitor (AID 1508620);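 also: GST tagged CIB1 binding a fluorescein labelled alphaIIb integrin peptide tracer; top concentration of the series differs between compounds; % is scaled to controls: 0 for no effect and ±100 for the full control effect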
In short: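 CIB1-GST (1 uM final) and compound incubated 15 min at room temperature before adding FITC-alphaIIb peptide tracer (100 nM final). Competition for binding read by fluorescence polarization (ex 480, em 540) after another 15 min at room temperature.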

[10] = biological target: Luciferin 4-monooxygenase (Photinus pyralis) (UniProt P08659); test: Primary firefly luciferase (FLuc) qHTS assay for identification of artifact compounds. (AID 1845220); conditions: outcome: dose series up to 54.1 µM unless noted; also: nearly all actives have a fitted effect of over 60% in size
In short: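 Cell-free, 1536-well qHTS. Buffer pH 7.6 with 0.01% Tween-20 and 0.05% BSA; 10 uM D-luciferin, 10 uM ATP; 10 nM P. pyralis luciferase; luminescence after 5 min.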

[11] = Primary fluorescence-based thiol-reactive (MSTI) qHTS assay for identification of artifact compounds. (AID 1845221);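 also: thiol-reactive compounds lower the probe fluorescence signal; nearly all actives have a fitted effect of over 65% in size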
In short: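 MSTI probe at 4 uM final in 2% DMSO/PBS pH 7.4; compounds, 1 h at room temperature in dark. Fluorescence Ex/Em 525/598 nm, normalised to Acetyl-MSTI and MSTI, fitted to 4-parameter Hill.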

[12] = tested on: Nanoluciferase (engineered Oplophorus gracilirostris luciferase); test: Primary Nanoluciferase (NLuc) qHTS assay for identification of artifact compounds. (AID 1845222);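 also: 0% = DMSO and -100% = no enzyme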
In short: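 Compounds are pinned into diluted (1:55) conditioned medium of NLuc-expressing S16 cells and held 15 min at room temperature protected from light. Nano-Glo substrate follows, and luminescence is read 5 min later.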

[13] = Primary redox qHTS assay for identification of artifact compounds. (AID 1845223);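 also: 0% = DMSO and 100% = reference compound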
In short: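 Amplex Red (25 uM) and HRP (250 mU/mL) in HBSS, with compounds for 15 min, then 250 uM DTT for 30 min, room temperature, dark. Fluorescence 525/598 nm read; normalized to DMSO and 10 uM DA3003; Hill fit.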

[14] = tested on: CASKI; test: Primary qHTS to identify gynecologic anti-cancer compounds using libraries of approved drugs and bioactive compounds (AID 1345084); conditions: Gynecologic cancer cell panel viability, ATPlite luminescence, 48 h; series mostly up to 57.5 µM; also: % is scaled to controls: 0 for no effect and ±100 for the full control effect; nearly all actives have a fitted effect of over 55% in size
In short: (§2)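 Cells, 1,000 per well, plated 16 h, then exposed 48 h at 37 C to compounds. Viability by ATPlite luminescence after 15 min at room temperature.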

[15] = tested on: JEG-3; test: as above; conditions: Gynecologic cancer cell panel viability, ATPlite luminescence, 48 h; series mostly up to 57.5 µM
In short: as §2

[16] = tested on: OV90; test: as above; conditions: Gynecologic cancer cell panel viability, ATPlite luminescence, 48 h; series mostly up to 57.5 µM
In short: as §2

[17] = tested on: Tov-21-G; test: as above; conditions: Gynecologic cancer cell panel viability, ATPlite luminescence, 48 h; series mostly up to 57.5 µM
In short: as §2

[18] = tested on: CRL-7250; test: qHTS assay to identify novel small-molecules to repurpose for Merkel cell carcinoma treatment (AID 1296009); conditions: MCC and control cell lines, CellTiter-Glo viability, 72 h; series mostly up to 92 µM; also: nearly all actives have a fitted effect of over 60% in size
In short: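 After compound transfer in DMSO, plates were kept 72 hr at 37 degree celsius. Luminescent ATP signal from CellTiter-Glo served as viability measure, normalized against DMSO and no-cell controls.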

Phospholipid hydroperoxide glutathione peroxidase GPX4 (Homo sapiens), sequence (P36969 whole entry, looked up): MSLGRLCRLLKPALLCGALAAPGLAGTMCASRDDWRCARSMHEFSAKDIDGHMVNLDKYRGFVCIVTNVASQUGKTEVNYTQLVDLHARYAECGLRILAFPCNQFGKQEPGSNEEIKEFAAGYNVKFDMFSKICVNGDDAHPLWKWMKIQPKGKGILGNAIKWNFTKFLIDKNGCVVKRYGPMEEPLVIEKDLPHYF
Calcium and integrin-binding protein 1 (Homo sapiens), sequence (Q99828 whole entry, looked up): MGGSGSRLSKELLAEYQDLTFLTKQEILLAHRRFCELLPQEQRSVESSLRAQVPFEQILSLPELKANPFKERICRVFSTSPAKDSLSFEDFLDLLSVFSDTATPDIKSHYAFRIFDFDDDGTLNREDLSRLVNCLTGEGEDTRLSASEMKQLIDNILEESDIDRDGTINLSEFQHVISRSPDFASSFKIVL
Glutathione peroxidase 1 (Homo sapiens), sequence (P07203 whole entry, looked up): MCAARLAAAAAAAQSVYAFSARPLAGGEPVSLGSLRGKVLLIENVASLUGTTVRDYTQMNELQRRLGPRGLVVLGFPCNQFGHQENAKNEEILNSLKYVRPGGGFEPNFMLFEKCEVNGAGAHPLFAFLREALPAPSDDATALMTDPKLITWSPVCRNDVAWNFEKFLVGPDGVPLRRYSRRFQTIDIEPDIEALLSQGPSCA

Oc1ccc2c3c1O[C@H]1[C@@H](O)C=C[C@H]4[C@H](C2)NCC[C@@]341
inactive: max response [1] 8.16% | Potency [2] | max response [3] -12.5% | Potency [4] | Potency [5]

Clc1ccc([C@@H]2C[C@H]3CC[C@@H]2N3)cn1
inactive: max response [1] 7.9% | Potency [2] | max response [3] -6.98% | Potency [4] | Potency [5]

O=P1(N(CCCl)CCCl)NC(OO)CCO1 (centres undefined)
inactive: max response [1] -1.64% | Potency [2] | max response [3] 2.7% | Potency [4] | Potency [5]

COC(=O)[C@H]1[C@@H](OC(=O)c2ccccc2)C[C@@H]2CC[C@H]1N2C
inactive: max response [1] -15.4% | Potency [2] | Potency [6] | Potency [7] | max response [3] 1.68% | Potency [4] | Potency [5]

CC1=CC(=O)[C@@H](O)[C@]2(C)C3[C@@H](O)[C@@H]4OC(=O)[C@@H]([C@H]4C)[C@]3(C)C(=O)[C@H](O)[C@@H]12 (some centres undefined)
inactive: Potency [8] | Potency [9] | outcome [10] | Potency [11] | Potency [12] | Potency [13] | Potency [14] | Potency [15] | Potency [16] | Potency [17]

C=CCCN1CCC2(CC1)CN(C(=O)c1c(F)cccc1F)c1ccc(Cl)cc12
inactive: Potency [18]

CC(C)C1CCC(CO)=CC1/C=C(\CO)C(=O)OCC1(O)CCC(C(C)C)C2C=C(C(=O)O)COC(=O)C21 (centres undefined)
inactive: Potency [18]
